Data on 40 sequences can be found in the supplement of paper PMC6555819.

This assay has as its system LXRb homodimer (NR concentration 270 nM). The experiment in a line: PBM binding z-score (relative to random genomic background probes); higher = stronger binding; sequences stand for … in GC…GCGATTGACAGCGTAGAATGAAGG
The method in brief: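 Scanned fluorescence from custom Agilent 4×180K protein-binding microarrays was regression-normalized. Binding z-scores use random background probes as reference. Ligand-free nuclear receptor dimers were incubated on the arrays for 1 h and detected with antibodies against each partner (one per run).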
GCTAGCAGGCCATTTGAGTCACTCAATGACGGGC displayed a PBM binding z-score of -0.622.
The sequence TAGCCTAGGTCATTCAGGGGCCAGTATAGAAAGC showed a PBM binding z-score of 0.97.
As for ATCTCTAGTTAAAGTTCAGTGAAAGATCGATAGA, the figure is 1.33; as for ATATGTAGGTTAGCTGGGTTCATTCAGACTAGGC, 0.361; as for TCTATTAGTTCATTAGGGCAACCGAAACAGCGGA, 1.34.
Under CCTGCTAGGTCATGGTCCGCTAATCTACAGTATG stands -0.223; under TGTAGCAGGCCAGAGGGTCACTCAAGAGGTACGG, -1.21; under CGAACTAGGTCAGAACAAGACAGTGAAGGATGAT, -0.311.
Consider ATCTCTAGGTAACAAGTTGAGTGAAAGAGAGGAC, for which the PBM binding z-score was 0.76.
Under AGTCAAAGCTCAGGACGAGGTAACGTAAAGCACG stands -0.87.
As for ACTAGTTGGTCAGCTGAGGTCAGACACAATTCGG, the figure is 0.149.
As for CCTTACGGGTCACGCGGTTATAGCACGACGAGCG, the figure is 0.0354; as for TCTTGTAGAGCAAGCAGGTTAAGAAAGCCTGAGT, -1.49.
As to ATACCAAGGGGATCGTGAGGTCGTTGATACTAAC, the PBM binding z-score is -0.272.
Under AGTCAAAGTTCAGGTCGAGGTAACGTAAAGCACG stands 0.819.
CCAGACAGGTGAGAAGGTAACCCAGCCTCGATTA yielded a PBM binding z-score of 0.023.
The sequence CCTAGCAGGCCAATCTGGGTCACTCAAGGCTTGA showed a PBM binding z-score of -1.04.
As for TCATATAGGTACAGGTGAAAGTCGAACGATATGA, the figure is -0.304; as for CAAACTAGGTCAAGGACAAAGTCGGTTTGTGCCA, 0.178; as for TCAAATAGGTAATACAGGTGAAAGTCGGCATCTA, 0.0118.
Under GCTTGTAGATCGAGGTTAAGAAAGACTAAGCTAA stands -0.682; under ACTATTAGTTCAGACGAGGGCAACCGATAGGTTG, 0.271; under AATATTAGTTGAGACGAGGGCAACCGATAGGTTG, 0.174.
As for GCATATAGGTAATACAAGGTGATAGTCCGATTGT, the figure is -0.184; as for CCTACTGGTCCACGAAAGGTCATTGATTCAGTGA, 1.21; as for GCGAGTGGGGCATCAGCAGGTTACCATAACTTAA, 0.239.
In turn, AGAATGAGGTTGTTAAGATCAGGGAATTGCGGTC came in with a PBM binding z-score of -0.0779.
Under TCCAGCAGGCCAGAGGGTCACTCAAGAGGTACGG stands -1.14; under GCTTGTAGATAAAGGTTAAGAAAGACTAAGCTAA, -0.409; under CAGCCTAGGTCTGGGCCAGTATAGGAGGAACGTT, -1.28.
Under CCTAGTTGGTCGAGGTCACACACGCTATAGGTAC stands 0.632.
As for ACTCGGAGCACAAAGGTCAGAGCTACGCCAGTGA, the figure is 0.00562; as for TCATATAGGTAAAAGGTGAAAGTCGGTGTGGTAA, 0.0331; as for CCTCGGAGGCCAGAAGGTCAGAGCTGTCCGCTTT, -0.99.
Regarding TATACAGGGTCAAAGGCCCGAGTACGAATGTCGA, the PBM binding z-score amounted to 2.
Under CGTCCAAGGTCAATGCTCGGTCAGTGAAAGCATT stands 0.788; under TCTATTACTTGAAGGGCAACCGACGAGTCCGTTT, 0.925; under CCGAGTAGTTTATGGGGCATTCAGGCAACGGTGA, -0.0668.
Under TCGAGTAGATTAGTCGGGGCATTCAGCCAACATA stands -1.13; under CGTCCAAGATCAGCAGGTCAGTGAAAGCGACGTG, -0.306.
